These results are taken from PubChem BioAssay AID652054 (National Center for Advancing Translational Sciences (NCATS), 2013).

The campaign covered roughly 360,000 compounds. About 9,100 (2.5%) were called active. Another 4% or so got no clear call; they are omitted. Cut-off read from the data, not from the text of the source: active = max response below about -50%; inconclusive = no clear call, values can overlap the other calls; inactive = above that. The list comes from a sample in which actives are over-represented; it also holds similar structures and randomly drawn compounds.
% is set by controls: 0 for no effect and ±100 for the full control effect.

Sequence of D(3) dopamine receptor (Homo sapiens) (P35462 whole entry, looked up): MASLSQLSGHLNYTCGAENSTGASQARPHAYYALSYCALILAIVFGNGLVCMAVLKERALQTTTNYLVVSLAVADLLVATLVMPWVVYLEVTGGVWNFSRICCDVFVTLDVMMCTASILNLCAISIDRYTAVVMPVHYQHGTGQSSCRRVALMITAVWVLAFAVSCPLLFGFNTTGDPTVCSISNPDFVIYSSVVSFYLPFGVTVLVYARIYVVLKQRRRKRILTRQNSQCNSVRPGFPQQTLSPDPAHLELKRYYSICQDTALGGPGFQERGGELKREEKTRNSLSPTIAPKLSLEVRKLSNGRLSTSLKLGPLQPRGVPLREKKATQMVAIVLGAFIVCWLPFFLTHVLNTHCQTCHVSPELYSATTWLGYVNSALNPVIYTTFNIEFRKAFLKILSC

For this experiment, the target named is D(3) dopamine receptor (Homo sapiens) (UniProt P35462). As to the kind of experiment: qHTS of D3 Dopamine Receptor Antagonist: qHTS. As to conditions: D3R cells, DiscoveRx beta-arrestin luminescence, antagonist mode; active compounds read low. The method, boiled down:
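Cells expressing the human receptor were seeded at 1500 cells/well, incubated overnight at 37 degrees C in 5% CO2, then exposed to library compounds with dopamine controls for 90 minutes at 37 degrees C before luminescent detection.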
A general note: qHTS replaces the single test concentration by a dilution series.
Regarding `CCOC(=O)c1sc(NC(=O)c2cc(S(=O)(=O)N3CCOCC3)ccc2C)nc1C`, the max response, negative = inhibition was -55.1% (active).
With `O=C(CNC(=O)N1CC(=O)Nc2ccccc21)Nc1ccc(Br)cc1F` the figure was 0% (inactive); with `COc1ccc(C(CNC(=O)CSc2ccccc2)N2CCOCC2)cc1` (stereo not given), 19.6% (inactive); with `COc1ccc(C(O)c2nc(-c3ccc4c(c3)OCO4)cs2)cc1` (stereo not given), 4.32% (inactive).
With `COc1ccc(CN2C(=O)C(CC(=O)NCCCCc3ccccc3)CC(C(=O)N3CCOCC3)=C2C)cc1` (stereo not given) the figure was 17.9% (inactive); with `CCOC(=O)c1ccc2[nH]c(C)c(CN3CCN(C)CC3)c(=O)c2c1`, 0% (inactive).
In the case of `CCc1ccc(NC(=O)CN2CCC(C(=O)c3ccc(OC)cc3)CC2)cc1` it was -50.9% (active); in that of `COC(=O)[C@]12CCCCC=C1N(Cc1cccc3ccccc13)C(=O)[C@H](CC(=O)N1CCOCC1)C2`, -10.3% (inactive); in that of `COC(=O)COc1ccc(S(=O)(=O)N2CCOCC2)cc1`, 20.2% (inactive).
In the case of `COc1ccccc1NC(=O)CCN1CCN(c2ccc(Cl)cc2)CC1`, the max response, negative = inhibition was -52.9% (active).
With `CN(Cc1ccc(C(F)(F)F)cc1)C(=O)[C@H]1O[C@@H](n2cnc3c(N)ncnc32)[C@H](O)[C@@H]1O` the figure was 14.2% (inactive); with `CCCOc1ccc(F)cc1-c1cc(C(=O)Nc2ccc(F)c(Cl)c2)[nH]n1`, -15.7% (inactive); with `C[C@H]1Cn2cnc(C(=O)N[C@@H](Cc3c[nH]c4ccccc34)C(=O)OC(C)(C)C)c2C(=O)N1`, 5.11% (inactive).
With `Cc1ccc(CC2(C)C(=O)Nc3ccc(OC(F)(F)F)cc32)cc1` (stereo not given) the figure was 0.0703% (inactive); with `CC(=O)N1Cc2cc(C(=O)NCc3cccc(F)c3)nc(-c3cccc(C4=CCCCC4)c3)c2[C@H]1CCO`, 40.6% (inactive).
In the case of `CCOC(=O)NCc1ccc2c(c1)OCO2` it was -52.8% (active); in that of `CCc1nc2c(OCC(N)=O)cccn2c1N(C)C(=O)c1ccc(OC)cc1`, 0% (inactive).
With `O=C(/C=C/Sc1ncn[nH]1)c1ccc(Cl)cc1`, the max response, negative = inhibition was -50.9% (active).
Turning to `COc1cc(C(=O)CCc2ccc3c(c2)OCO3)cc(OC)c1OC`, the max response, negative = inhibition is -2.22% (inactive).
In the case of `CCCC(=O)N1CCC1(C)C(=O)NCc1ccc(C(C)C)cc1` (stereo not given) it was -6.82% (inactive); in that of `CC1CN(C(=O)CCC(=O)NCCCN2CCC(Cc3ccccc3)CC2)c2cc(Cl)ccc2O1` (stereo not given), -69.6% (active); in that of `Cc1csc(=O)n1CCC(=O)OCC(=O)Nc1ccc(N2CCOCC2)cc1`, -0.664% (inactive).
With `Cc1cc2c(cc1C)N1C(=O)c3cc4ccccc4cc3NC(=O)C1C(=O)N2` (stereo not given) the figure was 0% (inactive).
In the case of `CCOC(=O)C(C)n1cnc2c(nnn2-c2ccc(F)cc2)c1=O` (stereo not given) it was -1.26% (inactive).
Consider `CCN(CC)CCN(C(=O)c1cccc([N+](=O)[O-])c1)c1nc2ccc(OC)cc2s1`, for which the max response, negative = inhibition was 8.97% (inactive).
In the case of `Cc1ccc(Cc2cnc(N)s2)o1` it was -53.2% (active); in that of `Cc1ccccc1S(=O)(=O)NC(=O)C1(C)CCN1C(=O)C1(c2ccccc2)CCCC1` (stereo not given), 15.6% (inactive); in that of `O=C(CSc1nnc2scc(-c3ccc(F)cc3)n12)NCc1ccco1`, 5.75% (inactive).
With `O=C1CCC(C(=O)OCC(=O)Nc2ccc(OC(F)F)cc2)=NN1` the figure was 12.8% (inactive); with `COC(=O)c1ccc(-n2cnc3ccccc32)nc1`, 3.06% (inactive).
With `CC(C)c1cccc(C(C)C)c1Nc1cn[nH]c1` the figure was 157% (inactive); with `Cc1ccc(-c2nc(CS(=O)(=O)CC(=O)NCc3ccc4c(c3)OCO4)c(C)o2)cc1`, -2.53% (inactive).
`COCCCNCCOCCOc1ccc(Cl)cc1Br`: the max response, negative = inhibition was -97.1% (active).
With `OCC1OC(n2cnc3c(N4CCCC4)ncnc32)C(O)C1O` (stereo not given) the figure was 10.4% (inactive); with `COc1ccc(C(=O)NCC[N+](C)(C)C)cc1`, 7.47% (inactive); with `CCC(C(=O)NC1CCCC1)N(C(=O)Cn1nnc(-c2ccc(C)o2)n1)c1ccc(OC)c(OC)c1` (stereo not given), 8.45% (inactive).
With `c1ccc(C(c2ccccc2)N2CCN(Cc3nnnn3C3CCCCC3)CC2)cc1` the figure was -13.5% (inactive); with `O=C(NC1CCN(Cc2ccccc2)CC1)c1ccc(Oc2cc(Cl)cc(Cl)c2)o1`, -87.6% (active).
In the case of `Cc1ccc(NC(=S)N(CCN(C)C)Cc2cccs2)cc1C` it was -25.3% (inactive); in that of `Cc1[nH]c2ccccc2c1C(=O)c1cc([C@H](NC(=O)OC(C)(C)C)C(C)C)sc1N`, 17.9% (inactive).
Regarding `COc1ccccc1CNc1nc(Nc2ccccc2Cl)c2sccc2n1`, the max response, negative = inhibition was 51.2% (inactive).
In the case of `Cc1ccc(C(=O)N/C(=C/c2ccc(-c3cccc([N+](=O)[O-])c3)o2)C(=O)NCCCN(C)C)cc1` it was 10.3% (inactive).
With `c1ccc(-n2nnnc2NC2CCCCCC2)cc1` the figure was -9.29% (inactive); with `Cc1n[nH]c(=S)n1/N=C/c1ccc(Br)o1`, -55% (active).
In the case of `CC1=C(C(=O)N(C)C)CC(CC(=O)NCCc2ccccn2)C(=O)N1CCC1=CCCCC1` (stereo not given) it was -22.1% (inactive); in that of `O=C(Nc1ccc(C(=O)O)cc1)/C(=C/c1ccc([N+](=O)[O-])cc1)NC(=O)c1ccccc1`, -12.4% (inactive).
In the case of `COC(=O)c1ccc2nc(-c3cccc(Br)c3)c(Cc3ccccc3C(F)(F)F)n2c1`, the max response, negative = inhibition was 0% (inactive).
For the molecule `CC1=C(C(=O)N(C(C)C)C(C)C)CC(CC(=O)NCCCCc2ccccc2)C(=O)N1CCC1=CCCCC1` (stereo not given), the max response, negative = inhibition is -16.1% (inactive).
Consider `COc1cccc(-c2nc3nc(C)cc(C)n3c2NC2CCCCC2)c1`, for which the max response, negative = inhibition was -19.4% (inactive).
In the case of `Cc1ccc2c(c1)C1CN(C)CCC1N2S(=O)(=O)c1ccc(Oc2ccc([N+](=O)[O-])cc2)cc1` (stereo not given), the max response, negative = inhibition was -68.7% (active).
With `Cc1cccc(N2C(=O)CC(SC(N)=Nc3ccccc3)C2=O)c1` (stereo not given) the figure was -1.29% (inactive); with `Cc1cccc(N2CCN(C(=O)c3cc4c(=O)[nH]c5ccccc5c4n3C)CC2)c1C`, 2.48% (inactive); with `O=C(NCc1nnnn1-c1ccc(Cl)cc1)c1ccc([N+](=O)[O-])o1`, 10.2% (inactive).
With `Cc1cccc(C)c1OCCN1CCOCC1` the figure was 21.2% (inactive).
Regarding `FC(F)(F)c1cccc(Cc2noc(CN3CCC(N4CCCCC4)CC3)n2)c1`, the max response, negative = inhibition is 43.6% (inactive).
